Assay results reported in PubChem BioAssay AID2315 (National Center for Advancing Translational Sciences (NCATS), 2010).
Out of some 290,000 compounds screened, about 27,000 (9.3%) were called active. This excerpt belongs to a sample that is enriched for actives. Values without a mark were called inactive. Cut-off read from the data, not from the text of the source: active = inhibition mostly above about 28% (no sharp cut-off); inactive = mostly below about 43%. Where a SMILES comes first, the peptide text is derived from it.

Assay: A qHTS for Small Molecule Inhibitors of Shiga Toxin; note: 0% is about no effect
Details: Vero cells, Shiga toxin protein synthesis inhibition reporter; at 38.7 µM, hits give high values

SMILES	inhibition
CCC(C)NC(=O)C1c2ccccc2C(=O)N1Cc1ccccc1 (stereo not given)	-8.49%
c1ccc2sc(NN=C3CCCC3)nc2c1	72.4% (active)
Cc1c(C(=O)NC(C)C2CC3CCC2C3)cccc1[N+](=O)[O-] (stereo not given)	-7.71%
CCOc1ccc(NC(=O)c2ccc(NC(=O)C3CCCO3)cc2)cc1 (stereo not given)	0.828%
COc1ccc(Cl)cc1NS(=O)(=O)c1cccc(C(=O)NCC2CCCO2)c1 (stereo not given)	-3.5%
CC(C)CCNC(=O)c1ccc2c(Cl)c3c(nc2c1)CCC3	70.3% (active)
CC(C)CNS(=O)(=O)c1ccc(C(=O)Nc2ccc3c(c2)OCO3)cc1	-14.7%
O=C(c1cccs1)N1CCCC(c2nc(-c3ccc(F)cc3)no2)C1 (stereo not given)	82.3% (active)
FC(F)(F)c1cccc(N/N=C/c2ccccc2)c1	33.8%
COc1cccc(Nc2nc(N)c([N+](=O)[O-])c(NCc3ccco3)n2)c1	45.8%
CCn1cc(S(=O)(=O)c2cccc(C)c2)c(=O)c2cc(F)c(N3CCN(C)CC3)cc21	4.57%
O=C(COc1ccc2oc3c(c2c1)CCCC3)Nc1ccccn1	57.2% (active)
COc1ccc(OCC(=O)N2CCOCC2)cc1	51.9%
Cc1ccc2nc(S(=O)(=O)O)[nH]c2c1	-4.97%
COc1nnc(-c2ccc(C)c(S(=O)(=O)N(C)C)c2)c2ccccc12	22.7%
CC[C@H](C)[C@H](NC(=O)[C@H](Cc1cnc[nH]1)NC(=O)[C@@H](N)CCC(=O)O)C(=O)N1CCC[C@H]1C(=O)N[C@@H](C)C(=O)O (H-EHIPA-OH)	-0.529%
CCOc1cc(/C=C2\SC(N3CCCCC3)=NC2=O)ccc1O	67.1% (active)
COc1ccc(C2CC(c3ccccc3)=NN2C(=O)COC(=O)COc2ccccc2)cc1 (stereo not given)	30.8%
COc1ccc2ccccc2c1/C=N/NC(=O)c1cc(C)[nH]n1	7.72%
Cc1nnc(C)n1/N=C/c1ccc(C(C)C)cc1	-9.61%
CC(C)Oc1ccc(Oc2ccc(C(F)(F)F)cn2)cc1	1.31%
CC1=CCC2C(=O)N(c3cccc(C(=O)NC(C)c4ccccc4)c3)C(=O)C2C1 (stereo not given)	-6.84%
COC(=O)/C(NC(C)=O)=C(\C)c1ccc(Cl)cc1	-4.26%
COc1ccc(-c2nnc(NC(=O)CS(=O)(=O)c3ccc(Cl)cc3)o2)c(OC)c1	3.54%

SMILES	inhibition
Cc1cc(O)cc(O)c1C(=O)Cc1cnn(-c2ccccc2)c1	52.3%
O=C(c1ccncc1)N1CCN(c2ccc3ccccc3n2)CC1	-6.23%
CC1CCN(S(=O)(=O)c2ccc(NC(=O)C3CC(=O)N(c4ccccc4)C3)cc2)CC1 (stereo not given)	-4.69%
CC(=O)c1ccc(NC(=O)Cn2c(=O)oc3ccccc32)cc1	-3.29%
CC(O)C(NS(=O)(=O)c1ccc(Cl)cc1)C(=O)OCc1cc([N+](=O)[O-])cc2c1OCOC2 (stereo not given)	-12.1%
Cc1cccc(NC(=O)c2ccccc2NC(=O)C(C)(C)C)n1	-16.5%
CCOc1ccc(CNC(=O)CCC(=O)N2CCSc3ccccc32)cc1	5.1%
COc1ccc2nc(NC(=O)[C@@H]3CCCN3C(=O)c3cccs3)sc2c1	60.1%
C=CCc1cccc2cc(C(=O)OCC)c(=O)oc12	2.24%
Cn1c(CCNS(=O)(=O)c2ccc(F)cc2)nnc1SCc1cccnc1	16.6%
NC(=O)C1CCN(C(=O)CC2C(=O)NCCN2Cc2cccc(Oc3ccccc3)c2)CC1 (stereo not given)	-10.2%
CCc1nn(CCCC(=O)Nc2ccc(C)c(C)c2)c(=O)c2cc3occc3n12	-3.08%
CC1(C)Cc2ccccc2-c2[nH]c(=S)[nH]c(=O)c21	-5.22%
CCc1nc(Nc2ccc(NC(C)=O)cc2)c2oc3ccccc3c2n1	-2.91%
CCOC(=O)c1ccc(NC(=O)c2ccc(NC(=O)C3CCCO3)cc2)cc1 (stereo not given)	21.1%
O=C(NCc1ccco1)c1ccc([N+](=O)[O-])cc1Cl	-6.09%
Cc1ccc(-n2ncc(C(=O)NC3CC3)c2C2CCN(C(=O)OC(C)(C)C)CC2)c(C)c1	16.2%
Cc1cccc(C)c1N1C(=O)CN(Cc2ccccc2)C1=S	-4.26%
CC(C)(C)NC(=O)NC(=O)COC(=O)C1c2ccccc2Oc2ccccc21	-5.17%
COc1cccc(NC(=O)COc2cc(C)cc3oc(=O)cc(C)c23)c1	-4.63%
CCOCCCN(C)C1CCN(C(=O)c2oc3ccccc3c2NC(=O)COc2cccc(C)c2)CC1	-8.02%
COc1cccc(NC(=O)c2nn(-c3ccc(OC)cc3OC)c(=O)c3ccccc23)c1	-8.21%
COc1ccc(CNC(=O)CN(Cc2ccccc2Cl)C(=O)c2csnn2)cc1	-3.03%
COC(=O)c1ccc(Nc2ncnc3sccc23)cc1	42% (active)

SMILES	inhibition
O=C1CCC(CCC(=O)N2CCCC(C(=O)c3ccc(Cl)cc3)C2)=NN1 (stereo not given)	12.9%
Cc1c(C(=O)N2CCN(c3ccc(F)cc3)CC2)oc2c1C(=O)CCC2	-4.3%
COc1cc(C2C3=C(CCCC3=O)OC3=C2C(=O)CCC3)ccc1OCC(=O)Nc1ccccc1	37.9%
Cc1cccc(N2CCN(C(=O)CCS(=O)(=O)c3ccc4c(c3)NC(=O)C(C)S4)CC2)c1C (stereo not given)	-11.3%
Cc1cccc(OCC(O)CN2CCN(S(=O)(=O)c3ccc(C)cc3C)CC2)c1 (stereo not given)	-2.77%
COC(=O)c1cccc(N(CC(=O)NCC2CCCO2)C(=O)CCC(=O)Nc2cc(C)on2)c1 (stereo not given)	-11.3%
CC1CCCN(S(=O)(=O)c2ccc(-c3ccc(=O)[nH]n3)o2)C1 (stereo not given)	-5.12%
OCCn1c(-c2ccccc2)csc1=Nc1ccccc1	29.8% (active)
COC(=O)c1ccc(NC(=O)CSc2nc(N)c(NC(=O)c3ccc(Br)o3)c(=O)[nH]2)cc1	-12.8%
CC(C)(C)c1ccc(C(=O)N2CCC(C(=O)N3CCCCC3)CC2)cc1	-4.15%
Cc1cc(C)nc(S/C=C/C(=O)c2ccccc2)n1	159% (active)
N#Cc1ccccc1NC(=O)c1ccc2c(c1)OCO2	22.7%
CCOC(=O)C1(CCOc2ccccc2)CCN(Cc2cc(OC)cc(OC)c2)CC1	-16.1%
O=C1c2ccccc2C(=O)N1CCOc1ccc(F)cc1	90.8% (active)
Cc1ccc(OCCCC(=O)Nc2ccc(S(=O)(=O)Nc3cc(C)nc(C)n3)cc2)cc1	12.9%
O=C(CCC(=O)n1ncc2ccccc21)NCc1ccccc1Cl	-2.08%
Cc1ccc(OCc2cc(C(=O)N(C)CCc3ccccc3)no2)cc1C	106% (active)
COc1cccc(N2C(=O)CN(Cc3ccccc3)C2=S)c1	24.3%
CC(C)CC(=O)N1CCN(Cc2cccc(Cl)c2)CC1	-12.6%
CS(=O)(=O)N1CCN(CC(=O)NC2CCCC2)CC1	-2.76%
O=C(CCCCCNC(=O)c1ccccc1)N/N=C/c1ccccc1	11%
Nc1cccc2c1C(=O)N(Cc1nnc(-c3ccccc3Br)o1)C2=O	18.9%
COc1cc2ccccc2cc1C(=O)Nc1ccc(N2CCOCC2)cc1	18.7%
CSc1ccc(CNC(=O)c2ccc(NC(=O)C3=CSCCO3)cc2)cc1	16.6%

SMILES	inhibition
CCN(Cc1ccccc1)C(=O)CN1C(=S)NC(C)(C)CC1C (stereo not given)	-3.94%
COc1cc(NC(=O)c2ccc3c(c2)OCO3)ccc1NC(=O)c1cccs1	55.9% (active)
C=CCN(C(=O)Nc1ccc2c(c1)nc(C)n2C)c1ccccc1	46.7% (active)
Cc1ccc(C(=O)NCC(=O)OCC(=O)NC2CCCCCCC2)cc1	-5.5%
O=S(=O)(c1ccc2c(c1)OCCCO2)N1CCN(S(=O)(=O)c2c(F)cccc2F)CC1	-5.98%
CN(C(=O)C1CCN(c2ncnc3c2nc2n3CCCCC2)CC1)C1CCCCC1	-2.24%
COc1ccc(C2CC(c3cccs3)=NN2c2ccccc2)cc1 (stereo not given)	83% (active)
Cc1ccc(C(=O)NNC(=O)OC(C)(C)C)c(Cl)c1	90.5% (active)
Cc1cccc(N2CCN(S(=O)(=O)c3ccc(-c4cc(C)no4)s3)CC2C)c1 (stereo not given)	-9.9%
CC(C)Nc1nnc(SCC(=O)/C=C2\N(C)c3ccccc3C2(C)C)s1	13.3%
COC(=O)c1ccc(OC(=O)c2nn(C)cc2Cl)c(OC)c1	8.13%
COc1ccc(C2NC(=S)NC3=C2CCc2ccccc23)cc1OC (stereo not given)	-17%
Cc1ccc2c(c1)N(CC(=O)N(Cc1ccccn1)Cc1ccco1)C(=O)C(C(C)C)O2 (stereo not given)	33.8% (active)
COc1ccc(NC(=O)c2ccccc2[N+](=O)[O-])cc1OC	9.2%
Cc1nc2cc(NC(=O)NC3CC3)ccc2n1C	27.2%
FC(F)(F)Oc1ccc(-c2cn3cccnc3n2)cc1	54.1% (active)
Cc1ccc(-c2noc(-c3ccccc3C(=O)NCC3CCCO3)n2)cc1 (stereo not given)	48.4% (active)
Cc1ccc(NC(=O)c2oc(=O)c3ccccc3c2-c2ccccc2)c(C)c1	-10.4%
O=C(Nc1ccccc1)N1CCN(C(=O)Nc2ccccc2)CC1	14.4%
CC(C)c1c(C(=O)N/N=C/c2ccc(-c3ccccc3)cc2)nnn1-c1nonc1N	-5.37%
COc1ccc(/C=C/C(=O)NC(=S)N2CCCC(C(N)=O)C2)cc1 (stereo not given)	12.4%
Cc1ccccc1CSc1nnc(-c2cccnc2)n1N	47.7% (active)
O=C(Nn1cnnc1)c1cc(Cl)ccc1Cl	7.38%
